In PubChem BioAssay AID1523 (The Scripps Research Institute Molecular Screening Center, 2009):
This is one part of the list. Values without a mark were called inactive. Rule as the data show it: active = activation above about 12%; inactive = the rest.

Target: Sphingosine 1-phosphate receptor 4 (Homo sapiens) (UniProt O95977)
Test: S1P4 receptor agonists, retest, confirmation, cell-based, high throughput (AID 1523);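 also: 0% = vehicle and 100% = full reference agonist response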
Settings: S1P4 agonist cell-based reporter assay; at 4.98 µM; active compounds read high

Sequence of Sphingosine 1-phosphate receptor 4 (Homo sapiens) (O95977 whole entry, looked up): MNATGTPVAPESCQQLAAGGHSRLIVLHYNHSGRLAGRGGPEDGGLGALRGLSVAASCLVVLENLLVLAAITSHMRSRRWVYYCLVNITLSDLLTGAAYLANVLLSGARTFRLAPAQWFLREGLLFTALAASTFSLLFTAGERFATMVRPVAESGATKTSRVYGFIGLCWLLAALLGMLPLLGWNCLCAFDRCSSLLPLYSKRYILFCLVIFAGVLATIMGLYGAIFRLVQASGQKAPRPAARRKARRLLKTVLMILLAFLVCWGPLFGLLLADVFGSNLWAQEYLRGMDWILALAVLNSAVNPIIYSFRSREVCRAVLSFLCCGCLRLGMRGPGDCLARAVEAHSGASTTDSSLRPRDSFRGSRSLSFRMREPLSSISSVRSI

CC(C)N(CC#CCC1(O)c2ccccc2-c2ccccc21)C(C)C
activation: -2.04%
